Assay [1] can be described thus: Human pregnane X receptor (PXR) small molecule agonists, qHTS cell viability counter screen (AID 1346977). Also: nearly all actives have a fitted effect of over 50% in size. Also: potency is read from the fitted curve at half-maximal effect. Summed up:
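PXR-Luc HepG2, 2,000 cells/well, 5% charcoal-stripped FBS; 5hr settle; cpd 24hr, 37C/5% CO2; CellTiter-Fluor at 23hr, read 1hr later (fluorescence).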

A short description of assay [2]: Caspase-3/7 induction in CHO-K1 cells by small molecules, qHTS cell viability counter screen (AID 1346979). Also: nearly all actives have a fitted effect of over 35% in size. Also: potency is read from the fitted curve at half-maximal effect. Summed up:
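Cells (CHO-K1, wild type) are plated at 1,500 per well and incubated 5hr. Test compounds in DMSO are then pinned in, followed by 16hr at 37C and 5% CO2. Viability is read by CellTiter-Fluor fluorescence after 1hr.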
A general note: Quantitative high-throughput screening tests each substance at several concentrations.

Assay [3] is described as follows: Caspase-3/7 induction in CHO-K1 cells by small molecules, qHTS assay (AID 1346980). Also: % is scaled to controls: 0 for no effect and ±100 for the full control effect; nearly all actives have a fitted effect of over 15% in size. Summed up:
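Luminescent Caspase-Glo 3/7 read (30min, room temperature) quantified apoptosis induction. Cells were wild-type CHO-K1, treated with compound for 17hr at 37 C and 5% CO2.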

A short description of assay [4]: Caspase-3/7 induction in HepG2 cells by small molecules, qHTS cell viability counter screen (AID 1346981). Also: nearly all actives have a fitted effect of over 30% in size. Also: potency is read from the fitted curve at half-maximal effect. The method in brief: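 Steps: seed 2,000 HepG2 cells per well; incubate 5 hr at 37 C; pin-add compounds in DMSO; incubate 16 hr; add CellTiter-Fluor; after 1 hr at 37 C and 5% CO2, read fluorescence.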
Assay [5] deals with Nuclear receptor subfamily 1 group I member 2 (Homo sapiens) (UniProt O75469). As to the kind of experiment: Human pregnane X receptor (PXR) small molecule agonists, qHTS assay (AID 1346982). Also: nearly all actives have a fitted effect of over 35% in size. Also: potency is read from the fitted curve at half-maximal effect. As to activation: % is scaled to controls: 0 for no effect and ±100 for the full control effect. Summed up:
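Agonist mode qHTS: PXR-Luc HepG2 cells plated 5 hr before DMSO-dissolved compounds were pinned in, cultured 24 hr at 37 C, 5% CO2; ONE-Glo luminescence readout.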

The target in assay [6] is Nuclear receptor subfamily 1 group I member 2 (Rattus norvegicus) (UniProt Q9R1A7). As to the kind of experiment: Rat pregnane X receptor (rPXR) activation by small molecules, qHTS assay (AID 1346983). Also: % is scaled to controls: 0 for no effect and ±100 for the full control effect; nearly all actives have a fitted effect of over 20% in size. Particulars: rPXR luciferase reporter cells, One-Glo luminescence, 24 h; max activation: active compounds read high. Summed up:
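Luminescent readout (One-Glo luciferase, 30 min room temperature) followed 24 hr compound treatment at 37 C of rPXR cells plated 2,000 per well and preincubated 5hr; qHTS format with compounds delivered in DMSO.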

Assay [7] deals with Nuclear receptor subfamily 1 group I member 2 (Homo sapiens) (UniProt O75469). As to the kind of experiment: CYP3A4 induction through human pregnane X receptor (PXR) by small molecules, qHTS assay (AID 1346984). Also: potency is read from the fitted curve at half-maximal effect; nearly all actives have a fitted effect of over 40% in size. Summed up: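 Steps: seed DPX-2 cells, 5 hr at 37C; pin-transfer compounds; 24 hr at 37C; add Luciferin-IPA (3uM final), 3 hr at 37C; add One-Glo, 30 min RT; read luminescence.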
Nuclear receptor subfamily 1 group I member 2 (Homo sapiens), sequence (O75469 whole entry, looked up): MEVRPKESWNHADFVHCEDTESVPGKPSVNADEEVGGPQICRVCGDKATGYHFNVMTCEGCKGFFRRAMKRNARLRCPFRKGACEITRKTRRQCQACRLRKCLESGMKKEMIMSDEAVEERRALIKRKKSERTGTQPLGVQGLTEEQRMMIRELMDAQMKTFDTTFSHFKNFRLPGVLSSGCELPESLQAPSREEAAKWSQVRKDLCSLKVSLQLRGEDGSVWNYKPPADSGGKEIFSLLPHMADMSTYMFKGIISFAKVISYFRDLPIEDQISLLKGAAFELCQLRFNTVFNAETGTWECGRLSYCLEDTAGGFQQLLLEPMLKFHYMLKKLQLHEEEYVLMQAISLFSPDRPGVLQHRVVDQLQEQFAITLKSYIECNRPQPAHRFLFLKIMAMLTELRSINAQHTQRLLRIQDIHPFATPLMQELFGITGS

Assay [8] has the same target. As to the kind of experiment: Human pregnane X receptor (PXR) activation by small molecules, qHTS assay (AID 1346985). Also: nearly all actives have a fitted effect of over 40% in size. Also: potency is read from the fitted curve at half-maximal effect. As to activation: % is scaled to controls: 0 for no effect and ±100 for the full control effect. Summed up:
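DPX-2 cells (HepG2 co-transfected with a PXR response element and a CYP3A4-promoter luciferase construct) were seeded at 2,000 per well, rested 5 hr at 37C, then exposed to DMSO-dissolved compounds for 24 hr. Activation was read as luciferase luminescence.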

Assay [9] concerns the target Cytochrome P450 2D6 (Homo sapiens) (UniProt P10635). As to the kind of experiment: Cytochrome P450 Family 2 Subfamily D Member 6 (CYP2D6) small molecule antagonists: luciferase reporter qHTS assay (AID 1671196). Also: nearly all actives have a fitted effect of over 50% in size. Also: potency is read from the fitted curve at half-maximal effect. Summed up: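 P450-Glo format: CYP2D6 converts a proluciferin substrate to luciferin in an NADPH-driven reaction lasting 1 h at room temperature. Light output, proportional to CYP2D6 activity, reflects interference by test chemicals.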

In assay [10] the target is Cytochrome P450 2C19 (Homo sapiens) (UniProt P33261). As to the kind of experiment: Cytochrome P450 Family 2 Subfamily C Member 19 (CYP2C19) small molecule antagonists: luciferase reporter qHTS assay (AID 1671197). Also: nearly all actives have a fitted effect of over 65% in size. Also: potency is read from the fitted curve at half-maximal effect. The method in brief:
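CYP2C19 P450-Glo, 1536-well qHTS. Cpd + enzyme/proluciferin substrate 10 min RT; + NADPH regen, 37C 1 h; stop with luciferin detection reagent, 20 min RT, luminescence (RLU). Pos ctrl ketoconazole.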
(In general: In a reporter assay the amount or activity of a reporter protein is the signal.)

The target of assay [11] is Cytochrome P450 2C9 (Homo sapiens) (UniProt P11712). As to the kind of experiment: Cytochrome P450 Family 2 Subfamily C Member 9 (CYP2C9) small molecule antagonists: luciferase reporter qHTS assay (AID 1671198). Also: nearly all actives have a fitted effect of over 50% in size. Also: potency is read from the fitted curve at half-maximal effect. Summed up: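 Enzyme-substrate mix preincubated with compound 10 min at room temperature; reaction started with NADPH regeneration solution, 1 h 37C. Luminescent luciferin product read after 20 min detection reagent.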
Cytochrome P450 2C9 (Homo sapiens), sequence (P11712 whole entry, looked up): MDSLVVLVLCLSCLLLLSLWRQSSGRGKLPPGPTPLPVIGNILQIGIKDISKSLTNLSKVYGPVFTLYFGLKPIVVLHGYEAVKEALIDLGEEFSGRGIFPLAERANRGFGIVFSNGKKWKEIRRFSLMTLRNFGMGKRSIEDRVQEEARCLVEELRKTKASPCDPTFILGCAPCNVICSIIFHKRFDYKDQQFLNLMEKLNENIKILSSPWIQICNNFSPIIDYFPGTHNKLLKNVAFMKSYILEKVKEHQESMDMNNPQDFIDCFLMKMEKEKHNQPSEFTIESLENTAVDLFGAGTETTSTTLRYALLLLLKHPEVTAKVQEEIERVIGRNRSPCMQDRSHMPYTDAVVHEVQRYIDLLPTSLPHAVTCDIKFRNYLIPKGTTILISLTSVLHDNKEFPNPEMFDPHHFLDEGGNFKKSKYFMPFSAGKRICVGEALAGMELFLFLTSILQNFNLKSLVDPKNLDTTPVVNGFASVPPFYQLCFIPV

Assay [12] concerns the target Cytochrome P450 1A2 (Homo sapiens) (UniProt P05177). As to the kind of experiment: Cytochrome P450 Family 1 Subfamily A Member 2 (CYP1A2) small molecule antagonists: luciferase reporter qHTS assay (AID 1671199). Also: nearly all actives have a fitted effect of over 50% in size. Also: potency is read from the fitted curve at half-maximal effect. Summed up: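 Inhibition of CYP1A2 conversion of proluciferin to luciferin, detected by luminescence. Reaction run 1 h at room temperature with NADPH regeneration after brief compound preincubation.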

Assay [13] concerns the target Cytochrome P450 3A4 (Homo sapiens) (UniProt P08684). As to the kind of experiment: Cytochrome P450 Family 3 Subfamily A Member 4 (CYP3A4) small molecule antagonists: luciferase reporter qHTS assay (AID 1671201). Also: nearly all actives have a fitted effect of over 50% in size. Also: potency is read from the fitted curve at half-maximal effect. The method in brief: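 Compounds in DMSO were pin-transferred onto CYP3A4 enzyme-substrate mix and held 10 min at room temperature. NADPH regenerating solution started the reaction for 1 h; luciferin detection reagent stopped it, and luminescence was read after 20 min.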

Assay [14] deals with Voltage-gated inwardly rectifying potassium channel KCNH2 (Homo sapiens) (UniProt Q12809). As to the kind of experiment: Human Ether-a-go-go-Related Gene (hERG) channel small molecule antagonists: fluorescence cell-based qHTS assay (AID 1671200). Also: nearly all actives have a fitted effect of over 50% in size. Also: potency is read from the fitted curve at half-maximal effect. The method in brief: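 Channel function was assessed by thallium flux. Cells seeded the previous day and kept at 37 C took up FluxOR II dye over 1 h in the dark at room temperature, then sat another 10 min before stimulation.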
Voltage-gated inwardly rectifying potassium channel KCNH2 (Homo sapiens), sequence (Q12809 whole entry, looked up): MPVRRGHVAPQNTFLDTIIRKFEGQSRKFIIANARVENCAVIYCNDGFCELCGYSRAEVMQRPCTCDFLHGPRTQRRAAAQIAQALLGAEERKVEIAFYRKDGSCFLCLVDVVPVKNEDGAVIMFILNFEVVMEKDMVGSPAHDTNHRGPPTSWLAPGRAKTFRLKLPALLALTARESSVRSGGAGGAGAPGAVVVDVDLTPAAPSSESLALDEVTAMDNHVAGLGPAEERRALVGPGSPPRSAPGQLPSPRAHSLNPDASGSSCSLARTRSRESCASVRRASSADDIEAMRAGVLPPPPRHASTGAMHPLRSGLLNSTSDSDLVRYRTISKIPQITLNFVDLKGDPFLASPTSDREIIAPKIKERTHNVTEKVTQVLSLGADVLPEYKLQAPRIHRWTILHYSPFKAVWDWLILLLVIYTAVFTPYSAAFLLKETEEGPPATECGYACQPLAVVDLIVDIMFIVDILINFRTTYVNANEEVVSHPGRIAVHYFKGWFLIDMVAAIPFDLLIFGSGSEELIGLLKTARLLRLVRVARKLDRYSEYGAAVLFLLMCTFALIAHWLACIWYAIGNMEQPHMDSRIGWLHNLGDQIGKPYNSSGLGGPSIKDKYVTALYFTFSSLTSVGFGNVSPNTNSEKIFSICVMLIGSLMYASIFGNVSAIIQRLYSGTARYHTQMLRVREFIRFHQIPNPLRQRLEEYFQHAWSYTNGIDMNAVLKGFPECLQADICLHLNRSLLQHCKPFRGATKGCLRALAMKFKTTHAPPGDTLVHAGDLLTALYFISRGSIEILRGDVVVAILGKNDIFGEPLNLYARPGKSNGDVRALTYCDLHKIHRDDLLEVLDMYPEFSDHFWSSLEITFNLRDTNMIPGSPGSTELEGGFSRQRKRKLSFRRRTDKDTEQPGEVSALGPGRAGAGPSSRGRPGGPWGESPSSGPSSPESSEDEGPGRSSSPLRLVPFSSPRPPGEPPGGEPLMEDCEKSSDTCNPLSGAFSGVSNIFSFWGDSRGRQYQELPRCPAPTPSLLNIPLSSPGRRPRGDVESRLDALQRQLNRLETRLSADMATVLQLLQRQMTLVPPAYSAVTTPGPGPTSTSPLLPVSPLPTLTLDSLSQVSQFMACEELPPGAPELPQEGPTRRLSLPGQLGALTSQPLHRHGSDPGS

The results in this text go back to PubChem BioAssay (Tox21).

Unmarked numbers belong to inactive results. Results filed as inconclusive are left out. Activity calls are given as the source filed them. Calls follow the shape of the dose curve; as a rule, active = well fitted curve in the direction sought with a large enough effect in the repeat runs; inconclusive = weak or mixed curves; inactive = no such curve, though single readings can be large; an effect the other way counts as inactive or inconclusive.

Cytochrome P450 2D6 (Homo sapiens), sequence (P10635 whole entry, looked up): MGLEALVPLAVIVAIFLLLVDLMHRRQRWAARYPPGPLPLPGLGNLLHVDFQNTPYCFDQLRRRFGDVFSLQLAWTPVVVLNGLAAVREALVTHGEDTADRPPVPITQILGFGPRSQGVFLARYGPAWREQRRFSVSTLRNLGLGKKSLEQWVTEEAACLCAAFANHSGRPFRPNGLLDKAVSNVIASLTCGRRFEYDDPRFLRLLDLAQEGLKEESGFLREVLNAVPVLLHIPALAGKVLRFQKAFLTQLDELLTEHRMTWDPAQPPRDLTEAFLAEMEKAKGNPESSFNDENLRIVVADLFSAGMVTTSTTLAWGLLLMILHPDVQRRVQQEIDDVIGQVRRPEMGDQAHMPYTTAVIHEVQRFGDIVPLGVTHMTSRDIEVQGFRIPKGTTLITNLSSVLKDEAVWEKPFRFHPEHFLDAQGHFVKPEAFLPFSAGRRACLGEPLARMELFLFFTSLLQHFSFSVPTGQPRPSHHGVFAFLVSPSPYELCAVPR
Cytochrome P450 1A2 (Homo sapiens), sequence (P05177 whole entry, looked up): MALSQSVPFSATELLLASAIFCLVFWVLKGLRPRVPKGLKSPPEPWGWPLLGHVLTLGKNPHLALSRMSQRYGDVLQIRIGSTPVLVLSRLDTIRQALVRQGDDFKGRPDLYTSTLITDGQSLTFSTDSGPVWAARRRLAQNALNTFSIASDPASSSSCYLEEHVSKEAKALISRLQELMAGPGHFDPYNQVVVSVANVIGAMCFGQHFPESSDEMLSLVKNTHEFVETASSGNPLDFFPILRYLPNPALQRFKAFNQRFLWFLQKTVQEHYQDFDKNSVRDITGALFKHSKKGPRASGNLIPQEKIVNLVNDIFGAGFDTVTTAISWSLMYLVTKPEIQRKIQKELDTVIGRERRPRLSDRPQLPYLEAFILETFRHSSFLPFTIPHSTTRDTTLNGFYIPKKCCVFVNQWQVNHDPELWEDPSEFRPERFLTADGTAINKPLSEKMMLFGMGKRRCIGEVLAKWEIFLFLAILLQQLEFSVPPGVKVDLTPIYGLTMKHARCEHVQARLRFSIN
Cytochrome P450 2C19 (Homo sapiens), sequence (P33261 whole entry, looked up): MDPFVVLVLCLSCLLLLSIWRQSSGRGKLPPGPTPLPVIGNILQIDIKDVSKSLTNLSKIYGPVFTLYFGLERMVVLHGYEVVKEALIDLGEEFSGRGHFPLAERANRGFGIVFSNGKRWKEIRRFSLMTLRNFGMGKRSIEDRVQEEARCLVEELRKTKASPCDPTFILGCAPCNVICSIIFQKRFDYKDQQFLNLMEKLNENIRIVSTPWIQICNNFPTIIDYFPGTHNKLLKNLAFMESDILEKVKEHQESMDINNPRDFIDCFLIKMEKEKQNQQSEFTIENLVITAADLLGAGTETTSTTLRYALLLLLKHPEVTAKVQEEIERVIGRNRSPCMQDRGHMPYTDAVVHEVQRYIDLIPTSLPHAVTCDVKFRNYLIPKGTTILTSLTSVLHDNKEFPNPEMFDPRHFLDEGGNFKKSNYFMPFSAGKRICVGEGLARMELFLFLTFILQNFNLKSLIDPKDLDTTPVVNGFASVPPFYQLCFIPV
Cytochrome P450 3A4 (Homo sapiens), sequence (P08684 whole entry, looked up): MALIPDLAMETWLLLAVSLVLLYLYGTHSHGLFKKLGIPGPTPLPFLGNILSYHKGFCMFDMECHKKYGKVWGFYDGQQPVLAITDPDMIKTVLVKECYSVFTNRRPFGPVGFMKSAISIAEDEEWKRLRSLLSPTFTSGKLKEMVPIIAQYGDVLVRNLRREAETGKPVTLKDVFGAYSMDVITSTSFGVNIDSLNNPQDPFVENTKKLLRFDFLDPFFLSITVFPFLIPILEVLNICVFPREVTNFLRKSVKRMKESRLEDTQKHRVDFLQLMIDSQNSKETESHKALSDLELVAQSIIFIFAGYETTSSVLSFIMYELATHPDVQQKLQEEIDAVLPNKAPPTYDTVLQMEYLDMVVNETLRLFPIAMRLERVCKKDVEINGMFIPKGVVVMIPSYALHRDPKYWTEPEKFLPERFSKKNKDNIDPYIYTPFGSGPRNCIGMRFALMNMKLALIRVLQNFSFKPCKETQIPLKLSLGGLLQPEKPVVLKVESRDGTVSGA
Nuclear receptor subfamily 1 group I member 2 (Rattus norvegicus), sequence (Q9R1A7 whole entry, looked up): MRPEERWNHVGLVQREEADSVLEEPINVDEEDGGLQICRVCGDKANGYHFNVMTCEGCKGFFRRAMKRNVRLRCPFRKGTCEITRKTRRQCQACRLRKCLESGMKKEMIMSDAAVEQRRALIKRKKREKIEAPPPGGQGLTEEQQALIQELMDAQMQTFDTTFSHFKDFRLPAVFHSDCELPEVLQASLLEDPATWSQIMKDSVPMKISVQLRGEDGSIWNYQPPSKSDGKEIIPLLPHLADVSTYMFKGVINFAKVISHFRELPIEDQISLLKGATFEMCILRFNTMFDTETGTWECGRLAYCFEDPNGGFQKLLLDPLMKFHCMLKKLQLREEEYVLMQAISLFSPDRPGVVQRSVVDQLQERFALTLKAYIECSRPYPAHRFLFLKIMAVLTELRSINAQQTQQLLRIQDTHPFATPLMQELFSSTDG

With `CC(C)(C)CC(C)(C)c1ccc(OCCO)cc1`, the Potency in [1] was 27.1 µM (active); in [2], 54.2 µM (active); in assay [4], 48.3 µM (active); in [5] it was 15.3 µM (active); in assay [7] it was 3.55 µM (active); in assay [10] it was 79.2 µM (active). Further, the Potency in assay [11] was 31.5 µM (active); in assay [13], 17.7 µM (active). The call in assay [3] was inactive. For the same compound, the max activation in [6] is -7.23%. The Potency entry in [8], in [9] and in [12] was “inactive” in each case.
On to `OCCSc1ccccc1`, for which the Potency result in assay [1], in assay [2], in assay [4], in assay [5], in assay [10] and in assay [11] was “inactive” throughout. The Potency result in [14] and in assay [13] was “inactive” each time. Also, the compound was classed as inactive in assay [3]. The Potency in assay [12] is 39.9 µM (active).
Consider `COCC(O)CO` (configuration not stated), for which the Potency entry in [1], in assay [2], in assay [4], in assay [5], in [9] and in assay [10] was “inactive” in each case. Moreover, the Potency result in [11], in assay [12], in assay [14] and in assay [13] was “inactive” each time. Also, the call in [3] was inactive.
In the case of `O=C(CCCN1CCC(O)(c2ccc(Br)cc2)CC1)c1ccc(F)cc1`, the Potency entry in assay [1], in [2], in assay [4], in assay [10], in [11] and in assay [12] was “inactive” each time. In assay [13], the Potency entry was “inactive”. The compound was classed as inactive in assay [3]. Also, the max activation in assay [6] was -1.43%. Further, the Potency was 11.2 µM (active) in assay [7], 11.2 µM (active) in assay [8], 2.45 µM (active) in [9] and 0.239 µM (active) in assay [14].
On to `CC1=CC(O)CC(C)(C)C1` (configuration not stated), for which the Potency result in assay [1], in assay [2], in assay [4], in [5], in assay [9] and in [10] was “inactive” throughout. The Potency result in assay [11], in [12], in [14] and in [13] was “inactive” throughout. The result in assay [3] was inactive.
Consider `CCCCC(CC)CNCC(CC)CCCC` (configuration not stated), for which the Potency result in assay [1], in [2], in assay [4], in [5], in assay [11] and in [13] was “inactive” throughout. Also, the compound was called inactive in assay [3]. The results for the Potency in assay [9] and in [10] were 0.199 µM (active) and 35.3 µM (active), respectively.
As to `CC1=C(C=O)C(C)(C)CCC1`, the Potency entry in [1], in assay [2], in [9], in assay [12] and in [14] was “inactive” each time. For the same compound, the outcome in assay [3] was inactive. The Potency in assay [5] is 27.3 µM (active).
Regarding `C=CC(=C)CCCC(C)(C)OC(C)=O`, the Potency entry in assay [1], in assay [2], in assay [5], in assay [9], in assay [10] and in [11] was “inactive” in each case. The Potency result in assay [14] and in assay [13] was “inactive” in each case. Further, the compound was called inactive in assay [3].
With `COc1cc2c(N3CCN(C(=O)Nc4ccc(OC(C)C)cc4)CC3)ncnc2cc1OCCCN1CCCCC1`, the results for the Potency in assay [1], in [2] and in assay [9] were 23.7 µM (active), 23.7 µM (active) and 15.5 µM (active), respectively. Also, the outcome in assay [3] was inactive. For the same compound, the Potency result in assay [5], in assay [10], in [11], in assay [12] and in assay [13] was “inactive” throughout.
